Hit rate of the full screen: of about 63,000 compounds, about 30 (0.05%) were called active. No rule for the calls is given here. A selection follows.
Target: G protein-activated inward rectifier potassium channel 2 (Homo sapiens) (UniProt P48051)
Assay: opens human GIRK2 potassium channels (AID 1259325)
Settings: HEK293-GIRK2 thallium flux, Thallos fluorescence, MPD

Sequence of G protein-activated inward rectifier potassium channel 2 (Homo sapiens) (P48051 whole entry, looked up): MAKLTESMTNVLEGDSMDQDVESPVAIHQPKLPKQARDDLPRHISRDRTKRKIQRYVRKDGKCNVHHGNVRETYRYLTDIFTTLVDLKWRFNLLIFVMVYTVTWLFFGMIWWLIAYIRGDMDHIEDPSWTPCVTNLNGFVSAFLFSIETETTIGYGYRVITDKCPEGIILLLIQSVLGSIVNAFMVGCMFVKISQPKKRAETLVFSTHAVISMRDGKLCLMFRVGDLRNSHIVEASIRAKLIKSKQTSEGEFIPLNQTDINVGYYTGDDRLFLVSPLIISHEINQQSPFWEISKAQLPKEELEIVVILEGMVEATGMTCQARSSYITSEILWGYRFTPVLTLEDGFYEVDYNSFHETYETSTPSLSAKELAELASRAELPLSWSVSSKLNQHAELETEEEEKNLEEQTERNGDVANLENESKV

outcome, inactive:
Cc1cc(NC(=O)c2ccc([N+](=O)[O-])o2)n(-c2nc3c(F)cccc3s2)n1
O=C(Cc1csc(Nc2ccc(OC(F)(F)F)cc2)n1)NCc1ccncc1
COC(=O)c1ccccc1NS(=O)(=O)c1ccc(N2C(=O)CCC2=O)cc1
Cc1cc(C(=O)Nc2nc3c(C)ccc(Cl)c3s2)on1
COc1ccc(CC(=O)NC2CC(O)C(CO)C2)cc1OC (centres undefined)
Cc1cc(C)c(C)c(S(=O)(=O)N2CCC(S(C)(=O)=O)C2)c1C (centres undefined)
O=C(OC1CN(c2nc3c(Cl)cccc3s2)C1)c1ccc(=O)[nH]n1
O=C(c1ccc(OC(F)(F)F)cc1)N1CCC(CSC2=NCCS2)CC1
COc1ccc(-c2csc(Cc3nc(-c4ccc(C(F)(F)F)cc4)no3)n2)cc1OC
COc1cc(C2c3c(oc4ccc(C)cc4c3=O)C(=O)N2CCO)cc(OC)c1OC (centres undefined)
Cc1oc2cc(OC(=O)N3CCOCC3)ccc2c(=O)c1-c1ccc(Br)cc1
O=C(CSc1nc2ccccc2o1)N1CCN(c2cc(N3CCCCC3)ncn2)CC1
O=C(Nn1cnc2c(cnn2-c2ccccc2)c1=O)c1ccc(Cl)cc1Cl
O=C1/C(=C/c2cc(Br)cc3c2OCOC3)Oc2cc(OC(=O)N3CCOCC3)ccc21
Cc1ccc(Nc2c(C(=O)N3CCOCC3)cnc3ccccc23)cc1C
COc1ccc(NC(=O)CCc2csc(NC(=O)c3ccc[nH]c3=O)n2)cc1Cl
COCCCn1c(C(=O)Nc2cccc(C)c2C)cc2c(=O)n(C)c(=O)n(C)c21
COc1ccc(C2C(C(=O)Nc3ccccc3)=C(C)Nc3nc(C)nn32)cc1OC (centres undefined)
COc1ccccc1OCC#CCNC(=O)CSc1nc2ccccc2s1
CCOc1ccccc1C(=O)Nc1ccc(C)c(N2CCCC2=O)c1
COC(=O)c1ccc(S(=O)(=O)NCCC(O)c2cc(C)oc2C)cc1 (centres undefined)
Cc1nnsc1C(=O)NCC1CCN(C(=O)c2ccoc2)CC1
CCC1CCCCN1C(=O)c1cnc2nc(C)ccc2c1Nc1ccc(S(C)(=O)=O)cc1 (centres undefined)
COc1ccc(NC(=O)c2cn(Cc3ccc(NC(=O)c4ccccc4F)cc3)cn2)cc1
CS(=O)(=O)N1CCc2nc(NC(=O)/C=C/c3ccccc3Cl)sc2C1
C=C1C(=O)O[C@H](CCCCCCCC)C1C(=O)O (some centres undefined)
COc1cc(CN2CC(c3nc4ccc(C)cc4[nH]3)C2)cc(OC)c1
COc1ccc(C(O)=C2C(=O)C(=O)N(c3cc(C)on3)C2c2ccc(C)cc2)cc1OC (centres undefined)
COc1cc(OC)cc(C(=O)Nc2ccc(Cl)c3ncsc23)c1
Cc1ccc(=O)n(CC(=O)N2CCC(Cc3ccccc3)CC2)n1
O=S(=O)(c1cccc(Cl)c1Cl)N1CCN(c2ccc(-c3ccccc3)nn2)CC1
O=C(C1CCN(c2ccc(-c3ccccc3)nn2)CC1)N1CCN(Cc2ccccc2)CC1
COc1ccc(N2CCN(CCCn3c(C)cn4c5c(=O)[nH]c(=O)n(C)c5nc34)CC2)cc1
O=C(O)CCC/C=C\C[C@@H]1[C@@H](/C=C/C(=O)COc2cccc(C(F)(F)F)c2)[C@H](O)C[C@@H]1O
O=C(c1cc(-c2ccco2)[nH]n1)N1CC(c2nc(-c3ccc[nH]c3=O)no2)C1
COc1ccc(OCc2noc(CNC(=O)/C=C/c3cccs3)n2)cc1
COc1ccc(OCc2noc(CNC(=O)c3ccc4nsnc4c3)n2)cc1
CC1CCC(NC(=O)C2CCN(c3nc4c(-c5ccccc5F)csc4c(=O)[nH]3)CC2)CC1 (centres undefined)
Cc1ccc(C)c(NC(=O)CSc2ncnc3nc(N4CCc5ccccc5C4)sc23)c1
O=C1NC(=NCCc2cccc(F)c2)S/C1=C\c1ccc2ncccc2c1
O=C(NCCC(O)c1cccc2ccccc12)Nc1ccccc1 (centres undefined)
O=C(Cc1ccccc1Cl)N1CCCC(c2nnc(-c3ccccc3F)s2)C1 (centres undefined)
CC(=O)Nc1nc2c(s1)CN(CC(=O)Nc1ccc(OC(F)(F)F)cc1)CC2
CCOCCn1c(-n2nc(C)cc2C)nc2c1c(=O)n(Cc1ccccc1F)c(=O)n2C
CCOC(=O)C1CCc2sc(NC(=O)CCc3c(C)nn(C)c3C)nc21 (centres undefined)
O=S(=O)(/C=C/c1ccccc1)NCc1ccc(C(O)c2cccs2)s1 (centres undefined)
COC(=O)c1ccccc1NC(=O)Cn1nc2nc(N3CCCC(C)C3)ccn2c1=O (centres undefined)
Cc1cccc(Cn2c(N3CCC(C(N)=O)CC3)nc3c2c(=O)[nH]c(=O)n3C)c1
CCCn1c(=O)c2cc(Cl)ccc2n2c(SCC(=O)Nc3ccc4c(c3)OCO4)nnc12
O=C(NCc1ccc2c(c1)OCO2)C1CCN(c2ncnc3c2sc2ncccc23)CC1
COc1ccc2c(=O)c3c(oc2c1)C(=O)N(CCCN(C)C)C3c1ccccc1 (centres undefined)
CC(=O)Nc1cccc(C#Cc2cncnc2Nc2ccc(OCc3cccc(F)c3)c(Cl)c2)n1
O=S(=O)(Cc1nc(-c2ccc(OCc3ccccc3)cc2)no1)c1ccccc1
O=C(NC1CCN(C(=O)c2cn(-c3ccc(Cl)cc3)nn2)CC1)C1CCCC1
COc1cccc(CSc2nc(C)c(CC(=O)Nc3cccc(Cl)c3C)c(=O)[nH]2)c1
COc1cc(-c2nc(CSc3nc4ccccc4c(=O)n3C)c(C)o2)cc(OC)c1OC
Cc1cn2c3c(=O)n(Cc4ccc(Br)cc4)c(=O)n(C)c3nc2n1CCCO
COc1ccc(S(=O)(=O)Nc2cccc(N3CCCCC3=O)c2)cc1
C#CCn1c(COc2ccccc2OC)nc2ccccc21
O=C(CCSc1ccccc1)NCCCn1ncccc1=O
CC(O)C(O)(C(=O)OCc1ccccc1NC(=O)CCC(=O)O)C(C)O (centres undefined)
O=C(Nc1cnoc1)c1ccc(OC(F)(F)F)cc1
Cc1nc(-c2noc(-c3cccnc3)n2)cn1CC(=O)N1CCc2ccccc21
O=C(Nc1cccc(F)c1)c1sccc1S(=O)(=O)N1CCN(c2ccccc2)CC1
